SW480 rereplic – induces DNA re-replication in SW480 colon adenocarcinoma cells; Potency, µM (doses to about 46.1 µM), inactives show at the top dose re-replication activation, usual class: activators; SW480 DNA re-replication, Hoechst DNA content imaging, 48 h; 340,000 compounds, 1.8% hits; also: % of control where 0% means no effect; nearly all actives have a fitted effect of over 55% in size
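Cells (250 per well) received 23 nL compound or DMSO by pin tool and were kept 48 hr at 37 C, 5% CO2. Nuclei were then stained with Hoechst for 40 min and scanned for DNA content.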
12-LOX inh – blocks human arachidonate 12S-lipoxygenase; Potency, µM (titrated, usually from 108 µM), for inactives: at the top dose activity change, negative = inhibition, usual class: inhibitors; purified 12hLO, xylenol orange hydroperoxide absorbance; P18054; 580,000 compounds, 1.1% hits; also: % is scaled to controls: 0 for no effect and ±100 for the full control effect
Target sequence (P18054 whole entry, looked up): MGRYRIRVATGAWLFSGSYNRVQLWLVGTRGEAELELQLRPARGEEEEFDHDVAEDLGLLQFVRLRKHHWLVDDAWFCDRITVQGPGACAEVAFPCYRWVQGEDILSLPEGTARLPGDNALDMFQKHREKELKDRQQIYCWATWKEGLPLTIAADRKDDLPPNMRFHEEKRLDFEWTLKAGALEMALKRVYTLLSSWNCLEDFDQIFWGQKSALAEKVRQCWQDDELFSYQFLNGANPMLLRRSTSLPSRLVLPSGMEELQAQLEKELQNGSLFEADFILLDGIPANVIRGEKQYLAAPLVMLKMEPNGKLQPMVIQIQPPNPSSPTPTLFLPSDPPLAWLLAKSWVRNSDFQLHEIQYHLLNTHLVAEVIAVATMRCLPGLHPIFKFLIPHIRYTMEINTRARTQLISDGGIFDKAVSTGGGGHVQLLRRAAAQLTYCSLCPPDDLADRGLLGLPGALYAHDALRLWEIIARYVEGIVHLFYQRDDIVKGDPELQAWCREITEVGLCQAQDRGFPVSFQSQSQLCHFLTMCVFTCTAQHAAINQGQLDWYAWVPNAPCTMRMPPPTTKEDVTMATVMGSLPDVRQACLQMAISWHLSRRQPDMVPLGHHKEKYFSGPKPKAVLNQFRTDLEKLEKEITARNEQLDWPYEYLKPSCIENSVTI
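Hydroperoxide product was detected by ferrous iron/xylenol orange as the 573 to 405 nm absorbance ratio. Arachidonic acid at 40 uM (final) was turned over for 30 min at room temperature by 150 nM human 12hLO, pH 7.0 Hepes buffer, after 15 min compound preincubation.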
KB-V1 MDR tox – KB-V1 MDR subline cytotoxicity; 400,000 compounds, 3.4% hits; KB-V1 MDR cells viability, CellTiter-Glo, 72 h; Potency, µM (top dose mostly 46.1 µM), actives largely listed as cytotoxic; also: % is scaled to controls: 0 for no effect and ±100 for the full control effect; nearly all actives have a fitted effect of over 60% in size
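Cells of the MDR subline KB-V1 are plated, dosed with compound at multiple concentrations, and incubated 72 h at 37 degrees C; CellTiter-Glo is then added and luminescence read after 10 min.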
KB-3-1 tox – KB-3-1 parental cell cytotoxicity | KB-3-1 viability, CellTiter-Glo ATP luminescence, 72 h | Potency, µM (top dose mostly 46.1 µM), hits mostly cytotoxic | 400,000 compounds, 1.4% hits | AID 1347075; also: % is scaled to controls: 0 for no effect and ±100 for the full control effect; nearly all actives have a fitted effect of over 60% in size
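Screening of KB-3-1 cells (DMEM, 10% FBS, phenol-red free) ran from lowest to highest compound concentration; after 72 h at 37 °C viability was read luminescently and curves fitted.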
MCF10A rereplic – inducers of DNA re-replication in MCF 10A breast cells. MCF 10A DNA re-replication, Hoechst nuclear intensity, 48 h. Potency, µM (titrated, usually from 46.1 µM), without a hit: at the highest dose activity, positive = re-replication, most hits filed as activators. 350,000 compounds, 2.9% hits. AID 624296; also: % of control where 0% means no effect; nearly all actives have a fitted effect of over 50% in size
PINK1 expr mod – PINK1 expression modulation; PINK1 immunofluorescence, high-content cytometry, 24 h; Potency, µM (series often up to 76.6 µM), inactives show at the highest dose activation (PINK1 increase), hits mostly activators; 410,000 compounds, 0.2% hits; AID 624263; active = well fitted activation curve with a large enough effect; inconclusive = small, poorly fitted or top-dose-only effect; cell line not stated here; also: % of control where 0% means no effect; nearly all actives have a fitted effect of over 65% in size
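Readout is PINK1 immunofluorescence, quantified alongside mitochondrial, cell and nuclear markers by laser-scanning microplate cytometry. Cells from a stable line were exposed to compound titrations (5 concentrations) for 24 hours, with CCCP controls.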
An asterisk follows results filed as active; i = inactive; u = inconclusive; x = no result given; ! = a repeat was not active; [ ] = dose if it differs, or a comment. In the library only some 5.8% were active in any assay of this set; here they are far more common. Unless noted, calls follow the shape of the dose curve; as a rule, active = well fitted curve in the direction sought with a large enough effect; inconclusive = small, poorly fitted or top-dose-only effect, or another doubt; inactive = no such curve, though single readings can be large; an effect the other way counts as inactive or inconclusive. Potency is read from the fitted curve at half-maximal effect.

SMILES	SW480 rereplic	12-LOX inh	KB-V1 MDR tox	KB-3-1 tox	MCF10A rereplic	PINK1 expr mod
N/C(=N\N=C\c1ccnc2ccccc12)SC1CC(=O)N(c2ccc(Br)cc2)C1=O (centres undefined)	0%	1%	i	i	7.3µM*	4%
CN(Cc1ccccc1C(F)(F)F)C(=O)C1CCN(Cc2cccnc2)CC1	x	-2%	x	x	x	x
CNc1nc(-c2ccccc2C)nc2ccccc12	x	40µM*	x	x	x	0%
COc1ccc(Cl)cc1NC(=O)CN(C)CC(=O)Nc1cc(OC)c(OC)c(OC)c1	u	27%	i	4.6µM*	u	2%
CC(=O)N(c1nc(C)c(C(=O)Nc2ccc3cc[nH]c3c2)s1)C1CC1	x	59%	x	x	x	x
CCCN1CCN(c2ncnc3c2nnn3Cc2ccccc2)CC1	21µM*	23%	16µM*	u	u	1%
OC[C@@H]1[C@@H](c2ccccc2)C(c2cccc(Cl)c2)=NN1c1ccccc1	u	u	u	u	u	2%
CC(CCc1ccccc1)NC(=O)C1(c2ccccc2)CCCC1 (centres undefined)	x	39%	x	x	x	x
COc1ccc(NC(=O)CSc2nncn2C)c([N+](=O)[O-])c1	-3%	-19%	i	i	-24%	1%[38.3 µM]
O=C(Cc1ccc(Cl)cc1)N1CCC(c2n[nH]c(=O)n2Cc2ccc(F)cc2)CC1	x	14µM*	x	x	x	x
S=C(NCCSc1ccc(Cl)cc1)NC1CCCC1	x	28µM*	x	x	x	x
CCc1ccc(CNC(=O)CSc2cc(=O)n(CC)c3ccccc23)cc1	x	2%	i	u	x	19%
CCCC(=O)N1CCN(c2nc3ccc(Cl)cc3s2)CC1	0%	-2%	u	18µM*	u	1%
O=C(Nc1cccc2ncccc12)c1cccc(Br)c1	-1%	6%	i	i	5%	5%
Cc1nc(N/N=C/c2ccccn2)sc1C	21µM*	-5%	u	26µM*	u	12%
CC(=O)N1NC(=Nc2ccccc2)SC1(C)C	-3%	0%	18µM*	i	11%	-1%
Cc1ccc(-c2cc(C(=O)Nc3cccnc3)c3ccccc3n2)o1	14%	10µM*	i	u	1%	x
CC(C)C(=O)NC(=S)Nc1ccc(NC(=O)c2cccc(Cl)c2)cc1	x	16µM*	x	x	x	x
CCc1ccccc1NC(=O)c1cc2c(s1)CN(C(C)C)C2	x	325%	x	x	x	x
Cc1ccc2ncc(C)c(C)c2c1	x	x	i	i	x	x
O=C(CN1CCN(c2ccc(O)cc2)CC1)NC(c1ccccc1)c1ccccc1	u	22µM*	i	i	15%	-1%
CCCCCCNC(=O)C(C#N)c1nc2ccccc2nc1N1CCCC1 (centres undefined)	u	141%	i	i	13µM*	0%
COc1cccc(NC(=O)CC2Nc3ccccc3NC2=O)c1 (centres undefined)	x	16µM*	x	x	x	x
COc1ccc2sc(-c3ccc(N(C)C)cc3)c(C#Cc3cncn3C)c2c1	1.3µM*	-3%	u	10µM*	u	-1%
O=C(O)CCc1ccc(-c2ccc(Cl)cc2)n1Cc1ccco1	2%	40µM*	i	i	26%	x
SMILES	SW480 rereplic	12-LOX inh	KB-V1 MDR tox	KB-3-1 tox	MCF10A rereplic	PINK1 expr mod
CC1=C(C)CS(=O)N(S(=O)(=O)c2ccccc2)C1 (centres undefined)	u	-19%	u	i	u	-16%[38.3 µM]
CCN(CC)c1ccc(/C=N/NC(=S)NC)c(O)c1	-5%	u	i	9.2µM*	1.3µM*	-1%
COc1ccc(C(=O)Nn2c(SCC(=O)N3CCC(C)CC3)nc3ccccc3c2=O)cc1	-2%	0%	5.2µM*	i	2%	21%[38.3 µM]
Cc1nc(-c2ccc(C#N)cc2)cs1	-24%	32µM*!	i	i	1%	1%
Cn1c(Cl)c(C(=O)Nc2ccc(Cl)cc2)c2ccccc21	22%	0%	21µM*	8.2µM*	11%	12%
O=C1CC(/C=C/c2ccco2)=Nc2ccccc2N1	6%	x	i	i	4%	0%
COc1cc(/C=C2\SC(=O)NC2=O)ccc1Oc1ccc([N+](=O)[O-])cc1[N+](=O)[O-]	21%	u	i	i	21µM*	8%
Cc1cccc(NC(=S)NC2CCCCCC2)c1C	0%	50µM*	18µM*	i	11%	-1%
O=c1oc2ccccc2cc1-c1nc(-c2ccc(N3CCCCC3)cc2)no1	x	0%	x	x	x	x
Cc1cccc(OCc2n[nH]c(=S)n2Cc2ccccc2)c1	-13%	u	i	i	2%	4%
CC(=O)c1cc(C#N)c(SCc2ccccc2C#N)nc1C	u	0%	10µM*	16µM*	u	10%
CN1C(=O)/C(=C/c2cccc([N+](=O)[O-])c2)C(=O)N1c1ccccc1	u	40µM*	i	u	u	1%
O=C(Nc1cccc(C(=O)NC2CCCC2)c1)c1ccccc1	0%	143%	i	i	2%	0%
COc1ccc(-c2nn(-c3ccccc3)cc2/C=N/NC(N)=S)cc1OC	2.1µM*	32µM*	u	i	1.6µM*	6%
N#Cc1ccccc1CSCCNC(=O)Nc1cccnc1	x	43%	x	x	x	x
Cc1ccc2c(=O)cc(C(=O)NC3CCS(=O)(=O)C3)oc2c1 (centres undefined)	-8%	-1%	i	i	-2%	-1%
COc1ccccc1C(CCNCc1ccc(N(C)C)cc1)c1ccc(OC(C)C)cc1 (centres undefined)	u	u	i	u	17%	-2%
Cc1cccc(N(Cc2cc(=O)[nH]c3ccccc23)C(=O)CCl)c1	u	u	u	i	u	1%
Cc1ccc(Oc2nc(CN3CCOCC3)nc3sc4c(c23)CCC(C)C4)cc1 (centres undefined)	-3%	0%	u	i	u	13%
C=CCOc1cccc(C2C(C(=O)c3cc4ccccc4o3)=C(O)C(=O)N2c2cc(C)on2)c1 (centres undefined)	u	u	i	i	21µM*	6%
Cc1ccc(Nc2c(-c3ccccn3)nc3cc(C)ccn23)cc1	7%	u	u	u	u	u

Screens: PubChem BioAssay, National Center for Advancing Translational Sciences (NCATS)
